Screening data: PubChem, National Center for Advancing Translational Sciences (NCATS)
3T3 cytotox: Cytotoxic Profiling in NIH 3T3 Cell Line of Diverse Libraries Using Quantitative High-Throughput Screening | NIH 3T3 viability, CellTiter-Glo ATP luminescence, 48-72 h | 4.3% of 94,000 active | Potency, µM (doses to about 96.7 µM), inactives show at the top dose activity change, negative = cytotoxicity, actives largely listed as inhibitors; further: on the % scale 0 is the no-effect control and ±100 the full control effect; nearly all actives have a fitted effect of over 55% in size
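Cytotoxicity is measured as loss of cellular ATP: NIH 3T3 cells (400/well) are exposed to compound for 48 or 72 hr at 37 °C, then CellTiter-Glo luminescence is imaged after 10 min at room temperature.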
FLuc inh: Firefly luciferase inhibition profiling of diverse chemical library using quantitative high-throughput screening | Luciferin 4-monooxygenase (Photinus pyralis), P08659 | purified P. pyralis luciferase, luminescence, biochemical | Potency, µM (highest dose often 115 µM), usual class: inhibitors | 2.5% of 76,000 active | AID 1347043, 2019; further: on the % scale 0 is the no-effect control and ±100 the full control effect; nearly all actives have a fitted effect of over 65% in size
Target sequence (P08659 whole entry, looked up): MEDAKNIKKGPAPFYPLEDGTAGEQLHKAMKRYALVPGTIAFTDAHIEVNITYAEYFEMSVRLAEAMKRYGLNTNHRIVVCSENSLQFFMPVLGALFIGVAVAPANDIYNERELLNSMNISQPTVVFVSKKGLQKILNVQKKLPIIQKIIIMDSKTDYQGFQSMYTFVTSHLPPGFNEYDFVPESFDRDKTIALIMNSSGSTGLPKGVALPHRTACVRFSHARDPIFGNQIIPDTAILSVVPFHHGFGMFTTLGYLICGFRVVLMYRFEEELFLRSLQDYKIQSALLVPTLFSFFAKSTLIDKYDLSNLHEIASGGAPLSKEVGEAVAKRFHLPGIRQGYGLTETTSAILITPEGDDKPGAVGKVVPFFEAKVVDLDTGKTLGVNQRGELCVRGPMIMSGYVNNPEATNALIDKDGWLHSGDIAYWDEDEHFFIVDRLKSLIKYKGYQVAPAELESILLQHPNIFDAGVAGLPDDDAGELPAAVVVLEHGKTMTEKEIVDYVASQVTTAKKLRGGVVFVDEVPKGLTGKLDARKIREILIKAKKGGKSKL
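Inhibitors were tested against purified firefly luciferase in a biochemical, low-substrate format (both substrates at 10uM) and luminescence measured with a CCD imager.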
HEK cytotox: Cytotoxic Profiling in HEK 293 Cell Line of Diverse Libraries Using Quantitative High-Throughput Screening | HEK 293 viability, ATP luminescence (CellTiter-Glo), 48-72 h | Potency, µM (series often up to 115 µM), for inactives: at the top dose activity change, negative = cytotoxicity, usual class: inhibitors | 6.6% of 94,000 active; further: on the % scale 0 is the no-effect control and ±100 the full control effect; nearly all actives have a fitted effect of over 60% in size
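HEK 293 cells at 250 cells/well were exposed to compounds by pintool transfer for 48 or 72 hr at 37 degree Celsius, 5% CO2. Viability was read as ATP-coupled luminescence with CellTiter-Glo after 10 min at room temperature.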
hNpr1 antagonist: Natriuretic polypeptide receptor (hNpr1) antagonism - Primary qHTS. Atrial natriuretic peptide receptor 1 (Homo sapiens), P16066. HEK293 hNpr1 GloSensor cGMP, ANP-stimulated luminescence. Potency, µM (highest dose often 46.3 µM), for the others: at the highest dose activity change, negative = inhibition, usual class: inhibitors. 1.6% of 76,000 active; calls by dose curve; further: on the % scale 0 is the no-effect control and ±100 the full control effect; nearly all actives have a fitted effect of over 60% in size
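Compound pre-incubated 30 min at room temperature on GloSensor-loaded HEK293 cells stably carrying hNpr1 and the pGS-40F cGMP biosensor. Stimulation uses hNppA at 0.1 nM final; luminescence is taken at baseline and 20 min post-agonist.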
Npr1 antag conf: Natriuretic polypeptide receptor (hNpr1) antagonism - Confirmation; shares compounds with hNpr1 antagonist; AID 1347044, 2019; HEK293 hNpr1 cGMP GloSensor luminescence, ANP-stimulated; 76% of 1,400 active; Potency, µM (doses to about 57.6 µM), for inactives: top-dose activity change, negative = inhibition, hits mostly inhibitors; calls by dose curve; further: nearly all actives have a fitted effect of over 70% in size
NPR2 antag: Natriuretic polypeptide receptor (hNpr2) antagonism - Subtype selectivity assay. shares compounds with hNpr1 antagonist. HEK293 hNpr2 GloSensor cGMP luminescence, CNP-stimulated. Potency, µM (highest dose often 57.6 µM), for inactives: at the highest dose activity change, negative = inhibition, usual class: inhibitors. 67% of 1,400 active. AID 1347046, 2019; calls by dose curve; further: nearly all actives have a fitted effect of over 70% in size
FLuc counter: Natriuretic polypeptide receptor (hNpr1) antagonism - Confirmation firefly luciferase (FLuc) inhibition counterscreen; AID 1347047, 2019; 0.7% of 1,400 active; purified FLuc enzyme, luminescence, Km substrate; Potency, µM (series often up to 57.6 µM), for inactives: at the highest dose activity change, negative = inhibition, hits mostly inhibitors; shares compounds with hNpr1 antagonist; further: 0% is about no effect
GloSensor cGMP: Natriuretic polypeptide receptor (hNpr1) antagonism - Counterscreen GloSensor control cell line; 69% of 1,400 active; shares compounds with hNpr1 antagonist; Potency, µM (series often up to 57.6 µM), without a hit: at the highest dose activity change, negative = inhibition, actives largely listed as inhibitors; HEK293 GloSensor cGMP, SNP-stimulated, luminescence; AID 1347051, 2019; calls by dose curve; further: on the % scale 0 is the no-effect control and ±100 the full control effect; nearly all actives have a fitted effect of over 70% in size
* marks the source's active call; other numbers are inactive results; i = inactive; ? = inconclusive; / = not tested or not shown; [ ] = another dose, or the depositor's remark. Rows were chosen to be rich in hits. Some 11% of all compounds tested hit in one or more screens of this group. Unless noted, the call rests on the fitted dose curve; in most records, active means well fitted curve in the direction sought with a large enough effect; inconclusive means small, poorly fitted or top-dose-only effect, or another doubt; inactive means no such curve, though single readings can be large; an effect the other way counts as inactive or inconclusive. Potency means the concentration at half of the fitted maximal effect.

SMILES	3T3 cytotox	FLuc inh	HEK cytotox	hNpr1 antagonist	Npr1 antag conf	NPR2 antag	FLuc counter	GloSensor cGMP
COCc1nc(-c2ccc(OC3CN(S(=O)(=O)c4ccccc4C)C3)cc2)no1	?	i	14µM*	11µM*	12µM*	19µM*	1%	15µM*
O=C(NCc1ccccc1F)c1ccc2c(c1)CN(Cc1ccncc1)CCO2	-36%	i	?	13µM*	17µM*	17µM*	5%	11µM*
O=C(Nc1cc(F)cc(F)c1)N1CCC(CCNC(=O)C2(c3ccccc3)CC2)CC1	32µM*	i	50µM*	-26%	-19%	-10%	5%	5%
O=C(Cc1c[nH]c2ccccc12)N1CCCN(c2cc(-c3ccc(Br)cc3)[nH]n2)CC1	35µM*	i	?	16µM*	24µM*	27µM*	-7%	27µM*
COc1ccc(C(=O)Nc2ccc(-c3noc([C@@H]4CCCN4Cc4ccc(F)c(F)c4)n3)cn2)cc1	?	i	?	10µM*	7.7µM*	9.7µM*	-16%	8.6µM*
O=C(NCC(F)(F)F)[C@@H]1CCCN1c1nccc(Nc2ccccc2Cl)n1	-22%	/	?	/	/	/	/	/
CCOC(=O)C1(Cc2ccc(F)cc2)CCCN(C(=O)c2ccc(C)s2)C1 (stereo not drawn)	?	i	?	0%	/	/	/	/
COc1ccc(CN2C[C@@H](F)[C@@H](OCc3nc4ccc(C(F)(F)F)cc4[nH]3)C2)cn1	?	i	?	32µM*	28µM*	31µM*	-12%[86.2 µM]	?
Cc1ccc(N2CCN(C(=O)c3cc4n(n3)CC(c3ccc(Cl)cc3)OC4)CC2)cc1 (stereo not drawn)	?	i	?	?	/	/	/	/
O=C(NCc1ccccc1Cl)C1CCc2nnc(C3CC3)n21 (stereo not drawn)	-10%	/	-23%	/	/	/	/	/
CC1=NS(=O)(=O)N(C)C=C1C(=O)OCc1nc(-c2cccc(C)c2)no1	?	i	?	11µM*	15µM*	14µM*	-1%	14µM*
Cc1nnc(-c2cc(-c3cccnc3)ccn2)n1CCN1CCOCC1	?	i	5%[172 µM]	3%[70.6 µM]	/	/	/	/
COc1ccc(CC(=O)N2CCC(Oc3ncccc3C(=O)N3CCCCC3)C2)cc1 (stereo not drawn)	2%	i	-22%	-1%	/	/	/	/
O=C(c1cc2ccccc2[nH]1)N1C[C@@H](CO)[C@H](c2nc(C3CC3)no2)C1	?	i	?	-12%	/	/	/	/
CSc1ccc(-c2cccc(CN3CCC(NC(=O)NC4CCCC4)CC3)c2)cc1	-17%	/	-9%	/	/	/	/	/
O=C(c1ccc(F)cc1)N1CCCC(n2cc(-c3nc(-c4ccccc4)no3)nn2)C1 (stereo not drawn)	?	?	?	?	24µM*	24µM*	?	24µM*
CC(C)S(=O)(=O)N1CC(Oc2ccc(-c3noc(-c4cccnc4)n3)cc2)C1	-24%	i	?	1.4µM*	22µM*	?	-14%	22µM*
CC1(C)[C@H](Cc2cc(CN3CCN(c4ccccc4)CC3)on2)C[C@@H]1NC(=O)Nc1ccc(F)cc1	?	i	?	13µM*	19µM*	22µM*	3%	19µM*
CCCn1c(C)cnc1CC1CCN(C(=O)NCc2ccc(C)cc2)CC1	-19%	/	-12%	/	/	/	/	/
Cc1ccc(Nc2ccnc(N3CCCC3C(=O)NCc3cccc(F)c3)n2)cc1 (stereo not drawn)	-26%	/	?	/	/	/	/	/
O=C(NCCc1ccccc1)C1CCN(C(=O)c2ncn3c2COC(c2ccc(Cl)cc2)C3)CC1 (stereo not drawn)	4%	?	-7%	-2%	/	/	/	/
COc1ccccc1-c1[nH]ncc1CN1CCCCCNC(=O)CC1c1ccccc1 (stereo not drawn)	?	i	?	-15%	/	/	/	/
O=C1CO[C@H]2CN(Cc3cccnc3)C[C@H]2N1Cc1cccc(C(F)(F)F)c1	-25%[138 µM]	i	-14%[172 µM]	-2%[70.6 µM]	/	/	/	/
COc1cccc(CN2CCN(c3nc4c(s3)c(C)nn4C)CC2=O)c1	?	i	?	?	?	?	1%	?
Cc1ccc(OCC(=O)N2CCCC(c3nn(C)c(=O)n3C(C)C)C2)cc1 (stereo not drawn)	-28%	i	?	14µM*	24µM*	?	2%	24µM*
SMILES	3T3 cytotox	FLuc inh	HEK cytotox	hNpr1 antagonist	Npr1 antag conf	NPR2 antag	FLuc counter	GloSensor cGMP
COc1cccc(C(=O)N2CCC3(CC2)NC(=O)N(Cc2ccccc2)C3=O)c1OC	3%	i	-1%	9%	/	/	/	/
Cc1cc(C(=O)N2CC(c3nnc(-c4ccncc4)o3)C3(CCOCC3)C2)n(C)n1 (stereo not drawn)	-12%	i	4%	3%	/	/	/	/
c1ccc(Nc2cc3c(cn2)CN(Cc2c[nH]c4ccccc24)CCN3)cc1	25µM*	i	?	?	11µM*	6.3µM*	-25%[86.2 µM]	?
O=C(c1ccc(F)c(F)c1)N1CCC(n2cc(-c3nc(C4CC4)no3)nn2)C1 (stereo not drawn)	-31%	i	?	-27%	/	/	/	/
O=C(NCCc1ccccc1)c1nc2cccnc2n(CCc2ccccc2)c1=O	-1%	/	?	/	/	/	/	/
COc1ccc(OC)c(S(=O)(=O)N[C@H]2CO[C@H]3[C@@H]2OC[C@H]3OC(=O)Nc2ccc(Oc3ccccc3)cc2)c1	?	i	?	8.9µM*	11µM*	14µM*	-7%	9.7µM*
CNC(=O)c1cc(C)nc2onc(C3CCCN(C(=O)Cc4ccc(F)cc4)C3)c12 (stereo not drawn)	?	/	-8%	/	/	/	/	/
CNC(=O)c1cc(C)nc2onc(C3CCN(C(=O)c4ccc(OC)cc4)CC3)c12	-9%	/	4%	/	/	/	/	/
CCCc1cc(C(=O)N(C)CCOc2ccccc2CC)n(C)n1	40µM*	i	?	7.1µM*	7.7µM*	11µM*	0%	7.7µM*
